Measurements published in PubChem BioAssay AID504720 (Sanford-Burnham Center for Chemical Genomics, 2011).
About 1,100 (0.31%) of roughly 350,000 compounds were called active. What follows is part of a selection rich in actives, with near analogues and random picks from the rest. A number with no mark means an inactive call. No stated cut-off is given here; in the data, active means activation above about 50%; inactive means the rest.

These compounds were tested against Endoribonuclease toxin MazF (Escherichia coli (strain K12)) (UniProt P0AE70) (assay: activators of E. coli MazEF toxin-antitoxin RNase, primary screen, biochemical, fluorescence, uHTS (AID 504720)). Conditions: FAM/BHQ RNA-DNA oligo cleavage fluorescence, 5 h, at 20 µM, stronger effect = higher value.
Chain of Endoribonuclease toxin MazF (Escherichia coli (strain K12)) (P0AE70 whole entry, looked up): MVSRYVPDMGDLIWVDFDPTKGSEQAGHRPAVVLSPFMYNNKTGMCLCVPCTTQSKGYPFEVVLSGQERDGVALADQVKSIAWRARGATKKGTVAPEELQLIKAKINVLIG

Row | SMILES | activation
1 | COCCCNc1nc2c(-c3cccc(C)c3)nnn2c2ccc(Cl)cc12 | 6.31%
2 | CCN(CC)CCOc1ccc2c(c1)C(=NNC(=O)c1ccccn1)c1cc(OCCN(CC)CC)ccc1-2 | -0.85%
3 | COc1cc(Cl)c(C)cc1NC(=O)COC(=O)c1cc(SC)ccc1Cl | -5.68%
4 | O=C(CN1CCOCC1)Nc1ccccc1 | 6.62%
5 | Cc1ccnc(N2CCN(C(=O)CSc3nc4ccccc4nc3N3CCCCC3)CC2)c1 | -5.31%
6 | O=C(CSc1ccc(Cl)cc1)NC1CC1 | 8.89%
7 | CC(C)(C)[C@H]1C=C(C(=O)NCc2ccccc2)O[C@@H](OCc2ccc(CO)cc2)C1 | 3.75%
8 | C/C(=N\NC(=O)COc1c(C)cccc1C)c1cccs1 | -0.53%
9 | CSCCC1NC2(C(=O)Nc3ccc(Cl)cc32)[C@@H]2C(=O)N(C3CCCC3)C(=O)[C@H]12 (some centres undefined) | 2.84%
10 | CCn1nc(C(=O)NNC(=O)C2CSC3(C)CCC(=O)N23)c2ccccc2c1=O (centres undefined) | 1.5%
11 | COc1cccc(OC)c1CN(C)C(=O)c1cnccc1C(F)(F)F | -0.62%
12 | COc1cc(N=Cc2c(O)c3ccccc3oc2=O)c(OC)cc1Cl | 221% (active)
13 | COc1ccc(CN(C)C(=S)Nc2ccc(Cl)cc2Cl)cc1 | 7.07%
14 | O=c1o[nH]c(-c2ccccc2)c1N=Nc1c(F)cccc1Cl | -10.5%
15 | Cc1nc(Nc2ccccc2F)c2nnn(Cc3ccccc3Cl)c2n1 | 61.6% (active)
16 | CCCCN(CC(=O)Nc1cccc(S(=O)(=O)N2CCCC2)c1)Cc1nc2ccccc2c(=O)[nH]1 | -2.27%
17 | COc1cccc(/C=N/NC(=O)c2[nH]nc3c2CCc2ccccc2-3)c1O | 160% (active)
18 | O=C(CCN1C(=O)/C(=C/c2cccs2)SC1=S)NNC(=O)c1cccc(O)c1 | 96.7% (active)
19 | Cc1ccc(CNC(=O)CSc2nnc3c(n2)[nH]c2ccc(F)cc23)cc1 | 18.4%
20 | O=C(CN1C(=O)NC(Cc2ccccc2)(Cc2ccccc2)C1=O)NCC1CCCCC1 | 2.41%
21 | Cc1[nH]c(C)c(S(=O)(=O)N2CCC(C)CC2)c1C(=O)N1CCCC1 | 1.65%
22 | O=c1oc2ccccc2cc1-c1csc(Nc2ccc(O)cc2)n1 | 78.3% (active)
23 | CCC(C)(C)NC(=O)C(c1ccccn1)N(C(=O)c1csnn1)c1ccccc1 (centres undefined) | 5.61%

Row | SMILES | activation
24 | O=C1NC(=O)N(c2ccc(F)cc2)C(=O)/C1=C/c1ccc2c(c1)CCCN2Cc1ccccc1 | 50.1% (active)
25 | C/C(CC(=O)NCc1ccc(Cl)cc1)=N\NC(=O)COc1ccc(C)cc1Br | -5.14%
26 | CN(C)c1ccc(Nc2c3c4c(cccc4n(C)c2=O)C(=O)c2ccccc2-3)cc1 | 178% (active)
27 | COc1ccc(CCn2c(O)c(C=NC3CC3)c(=O)[nH]c2=O)cc1OC | 0.91%
28 | Cc1ccc(S(=O)(=O)N2CCN(C(=O)Cn3c(=O)cnc4ccccc43)CC2)c(C)c1 | 52.1% (active)
29 | COc1ccc(C(=O)Nc2ccc(C3(C#N)CCCC3)cc2)cc1OC | -19.2%
30 | CCOCCN(C=O)c1cccc(OC)c1 | 4.02%
31 | CC[C@@H]1Cc2cc(O)ccc2C2=C1c1ccc(O)cc1C[C@H]2CC | 84.7% (active)
32 | Cc1ccn2c(=O)c(NC(=O)c3cccc4ccccc34)c(C)nc2c1 | 4.6%
33 | Cc1nc(Nc2ccc3c(c2)OCCO3)c2nnn(Cc3ccccc3Cl)c2n1 | -3.74%
34 | Cc1cccc(-n2c(O)c(C=Nc3ccccc3N)c(=O)[nH]c2=O)c1 | 10.4%
35 | Cc1nnc2n1N=C(c1ccc3c(c1)NC(=O)CO3)CS2 | -1.68%
36 | CC(C)N(C(=O)COC(=O)c1ccccc1C(=O)N1CCN(c2ccc(F)cc2)CC1)C(C)C | 5.64%
37 | Cc1nc(Nc2ccc(S(=O)(=O)N3CCCC3)cc2)c2nnn(Cc3ccccc3)c2n1 | 12.1%
38 | Cc1ccc2cccc([N+](=O)[O-])c2n1 | 4.29%
39 | COc1ccc(N(C(=O)c2snc(C(N)=O)c2N)C(C(=O)NC2CCCC2)c2ccc(C)o2)c(OC)c1 (centres undefined) | 146% (active)
40 | Cc1ccc(CN2C(=O)N/C(=C/c3cc(C)n(-c4ccccn4)c3C)C2=O)cc1 | -15.4%
41 | COc1cc(N2CCCC2)c(OC)cc1/C=C(/C#N)c1cccc(Br)c1 | -128%
42 | CCc1ccc2nc(Nc3ncc(C(C)=O)c(C)n3)nc(C)c2c1 | -3.52%
43 | CCCCN1C(=O)/C(=C/C=C2/C=Cc3ccccc3N2CC)SC1=S | 18.5%
44 | CNC(=O)c1c(NC(NC(=O)c2ccco2)C(=O)c2ccc(Cl)cc2)sc2c1CCCC2 (centres undefined) | -0.431%
45 | COc1cccc(NC(=O)c2ccc3c(SCC(=O)O)c4c(nc3c2)CCCC4)c1 | 0.29%
46 | CCCNC(=O)c1onc(CSc2ccc(F)cc2)c1C(=O)NC(C)C | 1.76%

Row | SMILES | activation
47 | CCCCN=C1C([N+](=O)[O-])=CC=C2C1=NC1(CCCCC1)N2O | 8.1%
48 | C=CC[C@H](CC(=O)N(CCO)Cc1ccccc1)C(=O)N[C@@H](COC(=O)[C@@H](CC=C)Cc1ccc(F)cc1)Cc1ccccc1 | -7.46%
49 | COc1cc(OC)cc(C(=O)Nc2ccc(-c3nc4ccccc4o3)c(O)c2)c1 | -11.7%
50 | COC(C/C=C/C(=O)[C@@H](C)OCc1ccccc1)OC | -1.24%
51 | O=C(NNC(=S)Nc1ccc(F)cc1)[C@H]1C[C@@H]1c1ccccc1 | 12.2%
52 | O=C(NCCOc1ccccc1)N1[C@H]2CC[C@@H]1C=C(c1ccc(F)cc1OCc1ccccc1)C2 | -1.59%
53 | Cc1nc(NCc2ccccc2)c(C(N)=O)c2c1COC(C)(C)C2 | -2.87%
54 | COc1ccc(Cn2c(O)c(/C=C3/C=CC=N3)c(=O)[nH]c2=O)cc1 | 79.2% (active)
55 | Nc1c(C(=O)c2cccs2)sc2nsc(SCCN3CCCCC3)c12 | 790% (active)
56 | COc1ccc(/C=C/c2c(-c3cccc(C)c3)oc3ccc(-c4ccc5c(c4)OCO5)cc23)cc1 | -7.77%
57 | CC(C)N=C1CCCC1C(=S)SSC(=S)C1CCCC1=NC(C)C (centres undefined) | 1.19%
58 | COc1cc(C(=O)NCc2nnc(SCC(=O)Nc3nc4ccc(C)cc4s3)o2)cc(OC)c1OC | 12.4%
59 | O=C(COC(=O)Cn1[nH]c(=O)c2ccccc2c1=O)Nc1ncc(Cl)cc1Cl | -9.39%
60 | COCCn1c(SCC(=O)Nc2ccc(F)cc2F)nc2c(c1=O)SCC2 | 7.1%
61 | Cc1nn2c3cc(N4CCOCC4)ccc3nc2c2ccccc12 | 31.7%
62 | Cc1ccn2c(-c3csc(Nc4ccc(C(=O)O)cc4)n3)c(C)nc2c1 | -8.63%
63 | COc1cc(C(=O)N2CCN(C)CC2)cc(OC)c1OC | 4.16%
64 | CC(C)c1ccc(NC2CCCN(C(=O)c3ccncc3)C2)cc1 (centres undefined) | 5.6%
65 | Cc1ccc(C(=O)O)cc1N1C(=O)CCCC1=O | 4.24%
66 | Cc1ccc(Nc2nc(-c3ccc(O)cc3O)cs2)nc1 | 17.4%
67 | COc1cc(C(=O)N2C(=O)c3cccc(N)c3C2=O)cc(OC)c1OC | 75.9% (active)
68 | CCSc1ccccc1C(=O)NCc1ccc(OC)cc1 | 2.86%
69 | O=C(NCC12CC3CC(C1)CC(CNC(=O)N1CCCC1)(C3)C2)N1CCCC1 | -3.78%

Row | SMILES | activation
70 | COc1ccc(CCNC(=O)c2nnc(CS(=O)(=O)c3ccccc3)o2)cc1OC | 6.35%
71 | Cc1ccc(Sc2ccncc2S(N)(=O)=O)cc1 | 4.01%
72 | COC(=O)c1c(-c2ccsc2)oc2ccc(-c3cc(OC)c(OC)c(OC)c3)cc12 | 1.83%
73 | Cn1cccc1/C=C1\SC(=S)N(NC(=O)c2ccc(Cl)cc2)C1=O | 140% (active)
74 | O=C(CN1CCN(Cc2ccc(F)cc2Cl)C1=O)NCc1cccs1 | 2.52%
75 | CC(C(=O)NC1CCS(=O)(=O)C1)N1C(=O)/C(=C/c2ccc(Cl)cc2)SC1=S (centres undefined) | 0.406%
76 | O=C(c1ccc(Cl)cc1)N1N=C(c2ccccn2)CC1(O)C(F)(F)F (centres undefined) | 7.8%
77 | CC(=O)NC(C)(C)C1CC=C(C)/C(=N\O)C1 (centres undefined) | 6.07%
78 | CCc1nc(Nc2ccc3nccnc3c2)c2oc3ccccc3c2n1 | 92.8% (active)
79 | CC(=O)c1ccc(N2CCN(CC(=O)Nc3ccccc3N3CCOCC3)CC2)cc1 | 4.75%
80 | CC(C)NC(=O)C(=O)NCCCOC(C)C | 15.5%
81 | COCCn1c(=NC(=O)c2ccccc2[N+](=O)[O-])sc2cc(S(C)(=O)=O)ccc21 | 15.4%
82 | COc1ccc(NC(=O)c2oc3ccc(S(=O)(=O)N4CCOCC4)cc3c2C)cc1 | 8.57%
83 | Cc1cccc(N2C(=O)C3C(c4ccccc4)OC4(C(=O)c5ccccc5C4=O)C3C2=O)c1 (centres undefined) | 0.83%
84 | CC(=O)c1sc(NC(=O)c2cccc3ccccc23)nc1C | 63.5% (active)
85 | Cn1nc(C(F)(F)F)cc1C(=O)O | 11.7%
86 | COc1ccc(CCNC(=O)CSc2nc(C)nc3c2oc2ccccc23)cc1OC | 6.58%
87 | COCCNC(=O)C(c1ccc(O)cc1)N(C(=O)CCC(=O)Nc1nccs1)c1ccc(C)cc1 (centres undefined) | 8.66%
88 | CN1OC[C@@H]2CN[C@H](c3ccc(-c4ccccc4)cc3)C[C@@H]21 | 8.87%
89 | CC(CCc1ccccc1)NCC(O)c1cccc([N+](=O)[O-])c1 (centres undefined) | 11.5%
